Compound activity: PubChem, The Scripps Research Institute Molecular Screening Center
Most compounds without a hit are left out; they make up all but 2.3% or so of the library.
CHRM1 agonist = human M1 muscarinic receptor agonism | CHO-K1 hM1, Fluo-8 calcium fluorescence, agonist mode; 0% DMSO, 100% acetylcholine EC100 | activation, % at 3 µM | actives 0.33% (n = 360,000);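 active means activation above the run's mean compound activation plus 3 SD, cut at about 16% in these data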;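 further: peak over basal fluorescence ratio within a 140 s kinetic read after compound addition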
Target sequence (P11229 whole entry, looked up): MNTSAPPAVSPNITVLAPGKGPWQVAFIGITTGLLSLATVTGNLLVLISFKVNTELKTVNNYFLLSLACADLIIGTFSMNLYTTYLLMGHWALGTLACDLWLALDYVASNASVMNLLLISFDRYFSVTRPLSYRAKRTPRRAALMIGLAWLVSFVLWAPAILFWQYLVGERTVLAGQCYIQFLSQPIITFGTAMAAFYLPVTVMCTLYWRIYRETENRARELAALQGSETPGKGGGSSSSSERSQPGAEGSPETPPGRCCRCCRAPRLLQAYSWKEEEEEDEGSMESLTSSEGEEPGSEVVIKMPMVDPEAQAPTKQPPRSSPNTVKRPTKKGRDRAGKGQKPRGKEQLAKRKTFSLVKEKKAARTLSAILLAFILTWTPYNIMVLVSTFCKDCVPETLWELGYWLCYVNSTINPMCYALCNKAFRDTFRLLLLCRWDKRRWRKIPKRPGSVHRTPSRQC
CHO-K1 Ca ag = M1 agonist counterscreen hit in parental CHO-K1 cells; Fluo-8 calcium fluorescence; scaled to maximal ATP response, vehicle zero; activation, % at 3 µM; actives 0.48% (n = 360,000); in the data active means activation above about 15%;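 further: untransfected CHO-K1 host cells lacking M1 receptor as counterscreen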
CHO-K1 Ca PAM = nonselective activator or artifact in parental CHO-K1 calcium assay; actives 0.02% (n = 360,000); activation, % at 3 µM; AID 602247; ATP EC20, Fluo-8 calcium fluorescence; 0% at ATP EC20, 100% at ATP max;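 active means activation above the run cutoff, the mean activation of all test compounds plus 3 SD, cut at about 40% in these data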;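 further: peak over basal fluorescence ratio in a 140 s read after ATP addition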
CHRM1 PAM = potentiates human M1 receptor response to acetylcholine | activation, % at 3 µM | CHO-K1 hM1, Fluo-8 calcium fluorescence, ACh EC20; 0% = ACh EC20, 100% = maximal ACh | actives 0.088% (n = 360,000) | AID 588819; in the data active means activation above about 19%, passing the limit was not always enough
CHO-K1 Ca antag = counter-screen for M1 antagonists: effect in parental CHO-K1 cells. ATP-induced calcium, Fluo-8 fluorescence. inhibition, % at 3 µM. actives 0.6% (n = 360,000). AID 602250;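 active means inhibition above a per-plate cutoff, the plate's mean sample inhibition plus 3 SD, cut at about 24% in these data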;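 further: 0% = DMSO plus EC80 ATP and 100% = DMSO alone without ATP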
M1 antag = blocks human M1 muscarinic receptor | P11229 | CHO-K1 hM1, Fluo-8 calcium fluorescence, ACh EC80 antagonist | inhibition, % at 3 µM | actives 1.3% (n = 360,000) | AID 588852;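 active means percent inhibition above its own plate's cutoff, namely the mean of that plate's compound wells plus 3 SD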;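 further: peak over basal fluorescence ratio during 140 s after agonist addition; 0% = ACh EC80 plus DMSO and 100% = DMSO alone without agonist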
Starred values were filed as active, the others as inactive; . = no result shown.

SMILES	CHRM1 agonist	CHO-K1 Ca ag	CHO-K1 Ca PAM	CHRM1 PAM	CHO-K1 Ca antag	M1 antag
CCCCn1c(-c2ccc(Cl)cc2)nc2c(=O)n(C)c(=O)[nH]c21	-3.4	0.9	14.4	5.7	-8.1	-5.4
CCc1nc2ccc(C(=O)NCCc3ccccn3)cn2c1N(CCC(C)C)CCN(C)C	3.1	0.3	-0.8	17.0	10.8	-17.8
CC1CCC(NC(=O)C2COc3ccccc3O2)CC1 (stereo unspecified)	-6.3	-0.6	-8.4	2.2	20.6	-5.3
Cc1cc(C(=O)NC2CCCc3c2cnn3-c2ccc(C)c(C)c2)n(C)n1 (stereo unspecified)	1.5	13.5	-26.2	-11.3	25.3*	43.6*
Cc1ccccc1-c1csc(C(O)c2ccc(F)c(F)c2)n1 (stereo unspecified)	-8.0	0.3	4.5	-0.3	-10.2	-6.9
CCCCN1CC(N2CCN(CCN(C)C)CC2)CS1(=O)=O (stereo unspecified)	-5.3	0.4	14.2	10.6	-3.9	-8.7
c1ccc(COc2ccc(OCCCNC3CCCC3)cc2)cc1	3.4	6.3	17.6	-23.2	0.9	28.7*
CC(NCC(O)COc1ccc(Br)cc1)c1ccccc1 (stereo unspecified)	0.6	6.3	4.4	-3.3	-5.4	74.7*
COc1ccc(-[n+]2c(C)cc(/C=C3\Sc4ccccc4N3C)cc2C)cc1	12.0	20.7*	-10.1	-26.5	40.3*	80.8*
CCOc1ccccc1C(=O)OC(C)C(=O)Nc1ccc(S(=O)(=O)N2CCCC2)cc1 (stereo unspecified)	-5.4	-0.4	-16.7	-12.2	25.3*	28.6*
COc1ccccc1C1C(C#N)=C(N)Oc2cc(C)n(Cc3ccccn3)c(=O)c21 (stereo unspecified)	-3.3	-0.3	-4.5	10.5	15.7	-4.8
Cc1ccc(F)cc1-c1cc2nc(NCCCN(C)C)n(C)c(=O)c2s1	-6.0	0.9	3.3	5.6	5.6	-3.1
COc1ccc(OC)c(C2C(C#N)=C(N)Oc3c2c(C)nn3-c2ccc(C)cc2)c1 (stereo unspecified)	-2.0	-0.4	-8.5	-4.1	28.0*	-15.9
CC(=O)N1CCc2cc(S(=O)(=O)C(C)CC(=O)NCc3ccco3)ccc21 (stereo unspecified)	-1.5	0.3	6.3	4.5	-6.0	-10.2
CCOC(=O)c1ccc(N2C(=O)CC(N3CCCC(C)C3)C2=O)cc1 (stereo unspecified)	-3.1	1.4	8.7	1.9	-27.7	-8.3
O=S(=O)(c1ccc(N2CCN(c3ccc(F)cc3)CC2)cc1)N1CCCC1	-3.5	0.5	1.5	6.8	-2.7	-8.1
COc1ccc(CN(C)C(C)C(=O)Nc2ccc(S(=O)(=O)N3CCCCC3)cc2)c(OC)c1 (stereo unspecified)	-7.0	0.1	-5.9	-31.3	-5.7	90.7*
COc1ccc(C(=O)N/N=C/c2ccc3cccc(OCc4ccccc4)c3n2)cc1	1.0	3.9	25.0	-8.1	4.5	31.5*
CCOC(=O)[C@]12CCC=C1N(Cc1ccc(Cl)cc1Cl)C(=O)[C@H](CC(=O)N1CCOCC1)C2	.	0.2	2.0	.	-14.1	.
CCc1nc2ccc(C(=O)NCCOc3ccc(OC)cc3)cn2c1N(CCC(C)C)CCN(C)C	33.9*	3.2	31.2	-7.7	-11.6	11.2
O=C(CCCCN1CCCCC1)c1ccccc1	-4.0	3.4	4.9	-2.8	-1.7	-2.4
COC(=O)C1=NN(C(=O)c2cccc(Br)c2)C(O)(c2ccc(Cl)cc2)C1 (stereo unspecified)	41.6*	9.6	3.1	-11.0	5.5	4.4
CN(/N=C/c1cc([N+](=O)[O-])ccc1O)c1ccccc1	-4.1	3.4	28.2	8.9	-13.6	-8.6
CCOC(=O)c1cnc(Cc2ccccc2)[nH]c1=O	-9.6	0.5	-8.2	-9.0	-14.2	25.1*
Cc1ccc(CC(CC(=O)O)C(=O)NCC23CC4CC(CC(C4)C2)C3)cc1 (stereo unspecified)	-2.1	-0.2	-6.3	-5.4	4.1	3.2
SMILES	CHRM1 agonist	CHO-K1 Ca ag	CHO-K1 Ca PAM	CHRM1 PAM	CHO-K1 Ca antag	M1 antag
NC1=NC2(CCCCC2)n2c(nc3ccccc32)N1	-4.3	-0.1	9.1	-7.1	-9.5	-12.5
CCCCN1C[C@H](c2ccccc2)[C@@H](CC(=O)NC)C1=O	1.0	-0.2	-9.0	5.2	33.5*	-16.8
O=C1CC(c2ccco2)CC(O)=C1C=NCCN1CCNCC1 (stereo unspecified)	2.1	-0.5	4.3	-12.8	-6.2	38.8*
CCN=C(Nc1ccc2c(c1)OCO2)SC1CC(=O)N(c2ccc(OC)cc2)C1=O (stereo unspecified)	0.3	3.9	9.7	-6.6	3.6	26.7*
CN1CCC(OC(=O)c2ccccc2Cl)CC1	-13.1	0.0	2.0	-32.9	-3.5	48.4*
CCN1CCN(S(=O)(=O)c2cc(OC)ccc2OC)CC1	-4.2	0.3	-11.7	-5.2	19.8	9.6
CC1Sc2ccc(S(=O)(=O)N3CCC(C(=O)NCCc4ccccc4)CC3)cc2NC1=O (stereo unspecified)	-0.1	8.5	2.3	-4.5	-3.1	6.3
O=C(CN1CCCCCC1)Nc1ccccc1Oc1ccccc1	-8.8	-0.1	16.4	-25.7	-18.2	40.6*
Cc1ccc(Nc2nc3ccccc3nc2Nc2c(C)n(C)n(-c3ccccc3)c2=O)cc1	-4.5	0.3	12.1	8.8	0.9	-6.1
CCN1CCN(C2=CC3=CC(=C(C#N)C#N)CCC3CC2)CC1 (stereo unspecified)	590.7*	365.7*	-22.0	-25.2	78.0*	101.0*
O=c1c2cc(NC(=S)NCCCN3CCC(Cc4ccccc4)CC3)ccc2nc2n1CCCCC2	-1.8	10.1	10.8	-25.9	-6.0	67.2*
CCn1cc(/C=C(\NC(=O)c2ccccc2)C(=O)NCCN2CCOCC2)c2ccccc21	-2.5	1.5	0.5	-0.7	0.9	-2.6
c1ccc(CCCNc2ncnc3nc[nH]c23)cc1	20.5*	7.7	16.1	-5.3	-2.0	1.9
COCc1ccc(CN2CCCCC2C(=O)Nc2ccc(Oc3ccccc3)nc2)o1 (stereo unspecified)	-5.4	1.7	14.4	-21.5	-8.8	47.4*
CCOC(=O)C1CCN(C2=C(NS(=O)(=O)c3ccc(Cl)cc3)C(=O)c3ccccc3C2=O)CC1	30.5*	0.6	11.4	-14.5	-3.6	11.8
O=C(N/N=C/c1ccncc1)c1ccc(OCc2ccccc2)cc1	20.5*	3.2	15.2	1.4	-6.7	-1.9
S=C(Nc1ccc(Cl)cc1)N(CCCN1CCOCC1)Cc1cccs1	-8.7	1.7	6.6	-25.1	-20.7	45.5*
O=c1[nH][nH]c2c1[C@H](C1CCCC1)O[C@H](CCc1ccccc1)C2	.	-0.1	4.7	.	-19.9	.
Cc1ccc(N(C)C(=O)CCNC(=O)Cn2cnc3ccccc3c2=O)cc1C	-4.8	1.3	16.8	9.5	35.1*	-14.5
c1ccc(C(Cc2nc(-c3ccncc3)no2)c2ccccc2)cc1	-3.0	4.8	-1.9	-15.9	15.2	24.2*
CCn1c(SCc2ccccc2)nnc1-c1ccc(S(=O)(=O)N2CCCCC2)cc1	-1.9	6.2	9.1	-12.2	2.3	26.9*
Cc1cc(C(=S)N2CCOCC2)c(C)n1-c1ccc(Cl)cc1	-8.3	1.9	18.8	-25.1	-3.0	29.1*
CC1C(=O)N(Cc2cn(CCC3OCCO3)nn2)CCS(=O)(=O)N1Cc1ccc(-c2ccc(Cl)cc2)cc1 (stereo unspecified)	-1.8	10.9	-6.1	-13.2	2.4	14.7
